In PubChem BioAssay AID1970 (National Center for Advancing Translational Sciences (NCATS), 2009):
Inconclusive results are not listed. Activity calls are given as the source filed them. Calls follow the shape of the dose curve; as a rule, active = well fitted inhibition curve with a large enough effect; inconclusive = small, poorly fitted or top-dose-only effect; inactive = flat fitted curve, though single readings scatter.

Target: Dual specificity protein kinase CLK4 (Homo sapiens) (UniProt Q9HAZ1)
Assay: Confirmation Assay for Inhibitors of CDC-like Kinase 4 (Kinase-Glo Assay)
Settings: recombinant Clk4, Kinase-Glo ATP depletion luminescence
Method: NIH Molecular Libraries Probe Production Centers Network [MLPCN] NIH Chemical Genomics Center [NCGC] MLPCN Grant: 1R03MH084827-01 Assay Submitter (PI): Tom Misteli NCGC Assay Overview: Clk4 (Invitrogen, cat# PV3839) was assayed using ATP and the RS repeat peptide (AnaSpec cat # 61722) as substrates. Following the Clk4 reaction, the remaining ATP levels were detected using Promega Kinase-Glo technology wherein the remaining ATP from the kinase reaction is detected using Ultra-Glo luciferase and D-luciferin which generates a bioluminescence signal from the ATP.
NCGC Assay Protocol Summary: Two uL/well of substrate-buffer solution (100 uM RS peptide, 1 uM ATP, 25 mM Tris pH7.5, 10 mM MgCl2, 0.5 mM EGTA, 2.5 mM DTT, 0.01% Triton X-100 final concentration) was dispensed into 1536-well, assay plates (Greiner, solid white medium-binding plates) with Aurora Discovery BioRAPTR Flying Reagent Dispenser (FRD; Beckton-Dickenson). Using a Kalypsys pin tool equipped with a 1536-pin tool, 23 nL of compound solution was transferred to the assay plate. […] Luminescence was detected with the ViewLux plate reader (Perkin Elmer, Waltham, MA) after 5 min incubation using a 5 second exposure time and 2x binning.

Chain of Dual specificity protein kinase CLK4 (Homo sapiens) (Q9HAZ1 whole entry, looked up): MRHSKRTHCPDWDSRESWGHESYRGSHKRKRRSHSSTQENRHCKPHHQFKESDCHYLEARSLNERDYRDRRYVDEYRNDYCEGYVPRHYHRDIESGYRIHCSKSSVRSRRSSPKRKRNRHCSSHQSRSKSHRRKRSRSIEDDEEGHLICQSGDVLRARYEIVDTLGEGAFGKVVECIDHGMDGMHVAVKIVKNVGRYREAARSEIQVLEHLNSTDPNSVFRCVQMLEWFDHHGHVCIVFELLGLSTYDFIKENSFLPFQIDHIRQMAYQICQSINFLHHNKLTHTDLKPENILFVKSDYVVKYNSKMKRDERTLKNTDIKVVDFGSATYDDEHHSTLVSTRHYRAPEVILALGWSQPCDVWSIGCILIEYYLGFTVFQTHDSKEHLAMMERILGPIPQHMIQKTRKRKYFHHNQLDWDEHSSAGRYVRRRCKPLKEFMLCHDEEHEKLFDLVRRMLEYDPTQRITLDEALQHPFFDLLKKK

**Q.** `COc1ccc2c(c1)[nH]c1c(C)nccc12` was tested. Which Potency did it give?
**A.** The Potency was 67.1 nM (active).
